C diff HTS – blocks growth of Clostridium difficile | hit rate 0.25% among 86,000 | growth activity, negative = inhibition, % at 16 µg/mL (by protocol) | AID 1259249 | Clostridium difficile clinical isolate growth, OD600, 24 h; active compounds read low;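 active means mean growth activity at or below -80% and every replicate also at or below -80%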
Large screens that a line does not name were inactive; ! = not active in a repeat. The sample as a whole holds a higher share of hits than the screen did.

O=C(C[C@@H]1CC[C@@H]2[C@H](COC[C@H](O)CN2C(=O)Nc2ccc(Cl)cc2)O1)NCC1CC1	none
O=S(=O)(N[C@H]1CC[C@@H](CCn2cc(-c3ccccc3F)nn2)O[C@H]1CO)c1ccc(F)cc1	none
Fc1cccc(CN2[C@@H]3CNC[C@H]2C3c2ccc(-c3cccc(F)c3)cc2)c1 (some centres not stated)	C diff HTS -99!
COc1cccc(S(=O)(=O)Nc2ccc3c(c2)[C@@H]2C[C@@H](CC(=O)N[C@@H](C)c4ccccc4)O[C@H](CO)[C@@H]2O3)c1	none
O=C(C[C@H]1CC[C@@H]2[C@H](COC[C@H](O)CN2C(=O)Nc2ccc(C(F)(F)F)cc2)O1)NCC1CCCCC1	C diff HTS -102!
Cc1cccc(-c2ccc(C3[C@@H]4CN(Cc5cccnc5)C[C@H]3N4)cc2)c1 (some centres not stated)	none
O=C(Nc1ccccc1F)N1CCCCN2[C@H](CO)[C@@H](c3ccc(/C=C/c4ccccc4)cc3)[C@@H]2C1	none
N#Cc1ccc(-c2ccc(C3[C@@H]4CN(C(=O)C5CC5)C[C@H]3N4)cc2)cc1 (some centres not stated)	none
N#Cc1cccc(-c2ccc(C3[C@H]4CNC[C@@H]3N4Cc3cccc(F)c3)cc2)c1 (some centres not stated)	none
Cc1ccc(-c2ccc([C@H]3[C@H](CO)N4CCCCN(C(=O)Nc5cccc(F)c5)C[C@@H]34)cc2)cc1	C diff HTS -99
C[C@@H]1CN([C@H](C)CO)C(=O)c2cc(NC(=O)CCCCCC(=O)Nc3ccccc3N)ccc2O[C@H]1CN(C)C(=O)NC1CCCCC1	none
COc1ccc(-c2ccc(C3[C@H]4CNC[C@@H]3N4C(=O)Nc3ccc(C(F)(F)F)cc3)cc2)cc1 (some centres not stated)	C diff HTS -99!
CC(=O)N(C)C[C@@H]1Oc2ncc(-c3ccc(C)cc3)cc2C(=O)N([C@@H](C)CO)C[C@@H]1C	none
Cc1ccc(S(=O)(=O)Nc2ccc3c(c2)C(=O)N([C@@H](C)CO)C[C@@H](C)[C@@H](CN(C)Cc2ccccc2)OCCCC[C@H](C)O3)cc1	none
COc1cccc(CN2C[C@@H](C)[C@H](OC)CN(C)C(=O)c3ccc(NS(=O)(=O)c4cn(C)cn4)cc3OC[C@H]2C)c1	none
COc1ccc(NC(=O)N2C[C@@H]3N[C@H](C2)C3c2ccc(-c3cccc(F)c3)cc2)cc1 (some centres not stated)	none
C[C@@H]1CCCCO[C@@H](CN(C)CC2CCCCC2)[C@H](C)CN([C@H](C)CO)C(=O)c2cc(NC(=O)Nc3ccc(C(F)(F)F)cc3)ccc2O1	C diff HTS -104
Cc1ccc(S(=O)(=O)N(C)C[C@@H]2OCCCC[C@H](C)Oc3ccc(NC(=O)NC4CCCCC4)cc3C(=O)N([C@H](C)CO)C[C@@H]2C)cc1	none
O=C(C1CCCCC1)N1CC2(C1)[C@@H](c1ccccc1)[C@H](CO)N2Cc1nccs1	none
Cc1ccc(-c2ccc([C@@H]3[C@@H]4CN(Cc5ccccc5F)C[C@H]3N4)cc2)cc1	C diff HTS -101
CO[C@H]1CN(C)C(=O)c2cc(NC(=O)Nc3ccc(Cl)cc3)ccc2OC[C@@H](C)NC[C@H]1C	none
C[C@@H]1CN([C@@H](C)CO)C(=O)c2cc(NC(=O)Nc3ccc(C(F)(F)F)cc3)ccc2O[C@@H](C)CCCCO[C@@H]1CN(C)CC1CCCCC1	none
COc1ccc(C#Cc2ccc([C@@H]3[C@@H](CO)N4CCCCN(C(=O)Nc5ccc(F)cc5)C[C@H]34)cc2)cc1	none
O=C(C1CCCC1)N1C[C@@H]2N[C@H](C1)C2c1ccc(/C=C/c2ccccc2)cc1 (some centres not stated)	none
O=C(C[C@@H]1CC[C@@H]2[C@H](COC[C@@H](O)CN2C(=O)Nc2ccc(Cl)cc2)O1)NCC1CCCCC1	none
Fc1cccc(CN2[C@@H]3CNC[C@H]2C3c2ccc(-c3ccccc3)cc2)c1 (some centres not stated)	none
C[C@@H]1CCCCO[C@@H](CN(C)CC2CC2)[C@H](C)CN([C@@H](C)CO)C(=O)c2cc(NC(=O)Nc3ccc(C(F)(F)F)cc3)ccc2O1	none
N#Cc1cccc(-c2ccc3c(c2)[C@H]2[C@H](CCN2C(=O)c2ccncc2)[C@@H](CO)N3)c1	none
O=C(C1CC1)N1C[C@@H]2[C@H](c3ccccc31)[C@H](CO)N2C(=O)c1ccccn1	none
O=C(Nc1ccccc1F)N1CCCCN2[C@@H](CO)[C@@H](c3ccc(/C=C/c4ccccc4)cc3)[C@@H]2C1	C diff HTS -96
CNC[C@@H]1OCCCC[C@H](C)Oc2ccc(NS(=O)(=O)c3c(C)noc3C)cc2C(=O)N([C@@H](C)CO)C[C@@H]1C	none
COCC(=O)N(C)C[C@H]1Oc2cc(-c3ccc(C#N)cc3)ccc2S(=O)(=O)N([C@H](C)CO)C[C@@H]1C	none
O=C(NC[C@H]1CC[C@H]2[C@H](CN2S(=O)(=O)c2ccccc2)O1)NC1CCCCC1	none
O=C(N[C@H]1CC[C@@H](CCn2cc(-c3ccccn3)nn2)O[C@@H]1CO)c1cccnc1	none
C[C@@H]1CN([C@@H](C)CO)C(=O)c2cc(NC(=O)CCCN(C)C)ccc2O[C@@H](C)CCCCO[C@@H]1CN(C)S(=O)(=O)c1cn(C)cn1	none
Cc1ccc(-c2ccc([C@H]3[C@H]4CN(C(=O)Nc5cccc(F)c5)CCCCN4[C@H]3CO)cc2)cc1	none
Cc1ccc(F)cc1S(=O)(=O)N[C@H]1CCN(Cc2ccc(OC(C)C)cc2)C1	none
COc1ccc(NC(=O)N(C)C[C@H]2OCCCC[C@H](C)Oc3ccc(NC(=O)Nc4ccc5c(c4)OCO5)cc3C(=O)N([C@@H](C)CO)C[C@H]2C)cc1	none
C[C@H]1CN([C@@H](C)CO)C(=O)c2cccc(NC(=O)NC3CCCCC3)c2O[C@H]1CN(C)Cc1ccncc1	none
CC(C)CC#Cc1ccc([C@H]2[C@H]3CN(C(=O)Nc4ccccc4)CCCCN3[C@H]2CO)cc1	none
C[C@@H]1CCCCO[C@H](CN(C)CC2CC2)[C@H](C)CN([C@@H](C)CO)C(=O)c2cc(NC(=O)Nc3ccc(C(F)(F)F)cc3)ccc2O1	none
O=C(C[C@H]1CC[C@@H]2[C@H](COC[C@H](O)CN2C(=O)Nc2ccc(F)cc2)O1)NCC1CC1	none
COc1ccc(S(=O)(=O)N(C)C[C@H]2Oc3ccc(NC(=O)Nc4c(C)noc4C)cc3CC(=O)N([C@H](C)CO)C[C@H]2C)cc1	none
O=C(Nc1ccccc1)N1C[C@@H]2N[C@H](C1)C2c1ccc(-c2ccccc2F)cc1 (some centres not stated)	none
Cc1ccc(-c2ccc(C3[C@@H]4CN(Cc5cccnc5)C[C@H]3N4)cc2)cc1 (some centres not stated)	none
CO[C@H]1CN(C)C(=O)c2cc(NC(=O)Nc3ccccc3)ccc2OC[C@H](C)NC[C@H]1C	none
Fc1ccc(-c2ccc(C3[C@@H]4CN(Cc5cccc(F)c5)C[C@H]3N4)cc2)cc1 (some centres not stated)	C diff HTS -99
COc1ccc(C#Cc2ccc([C@@H]3[C@H](CO)N4CCCCN(C(=O)Nc5ccc(F)cc5)C[C@@H]34)cc2)cc1	C diff HTS -93
N#Cc1ccc(-c2ccc3c(c2)[C@H]2[C@H](CCN2C(=O)c2ccncc2)[C@H](CO)N3)cc1	C diff HTS -80
C[C@@H]1CN([C@@H](C)CO)C(=O)c2cc(NS(=O)(=O)c3ccc(F)cc3)ccc2O[C@@H](C)CCCCO[C@@H]1CN(C)C(=O)CCCN(C)C	none
COc1ccc2c3c(n(C)c2c1)[C@H](CO)N(C(=O)C1CCCCC1)CC31CCN(C(=O)c2ccncc2)CC1	none
Fc1cccc(-c2ccc([C@@H]3[C@@H]4CN(Cc5nccs5)C[C@H]3N4)cc2)c1	none
